A selection: hits, their analogues and other compounds. The true share with any hit is near 1.7%.
PTHR1 ag = agonists of human PTHR1 parathyroid hormone receptor. 0.075% of 410,000 active. HEK293 GP2 PTHR1 cells, GloSensor cAMP luminescence, 1 h. Potency, µM (doses to about 115 µM), for inactives: at the highest dose activation, actives largely listed as activators; also: nearly all actives have a fitted effect of over 55% in size
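HEK-293-derived GP2 cells expressing PTHR1 and a GloSensor cAMP reporter, 3,000/well, plated overnight, given luciferin plus IBMX (each 0.5 mM as added) for 1 h at 37 °C, then compound for 1 h at 37 °C. Luminescence was read after 15 min at room temperature.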
GLP-1R agonist = activates the human GLP-1 receptor; HEK293 GLP-1R CRE-luciferase, luminescence, 4-6 h; cells express a hypersensitive GLP-1R form; Potency, µM (titrated, usually from 45.6 µM), for the others: at the highest dose activation, hits mostly activators; 0.007% of 380,000 active; also: % of control where 0% means no effect
GLP-1R inv ag = acts as inverse agonist at human GLP-1 receptor; P43220; HEK293 GLP-1R CRE-luciferase, luminescence, 24 h; GLP-1R form is constitutively active; Potency, µM (doses to about 38.3 µM), for inactives: at the highest dose activity change, negative = inhibition, hits mostly inhibitors; 1.6% of 410,000 active; AID 624417; also: % is scaled to controls: 0 for no effect and ±100 for the full control effect; nearly all actives have a fitted effect of over 55% in size
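Using stably transfected HEK293 (constitutively active GLP-1R, cAMP-luciferase reporter), compounds were incubated 24 hr and luciferase measured by luminescence.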
HEK293 tox = cytotoxic in the GLP-1 receptor inverse agonist counter-screen | HEK293 cAMP-luciferase reporter cells, luminescence, 24 h | Potency, µM (doses to about 38.3 µM), inactives show at the highest dose activity change, negative = inhibition, actives largely listed as inhibitors | 0.13% of 410,000 active | AID 624418;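 also: loss of luciferase light is scored as toxicity; % is scaled to controls: 0 for no effect and ±100 for the full control effect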
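Seeding density was 200 cells/uL; after overnight-length (12 h) culture, 23 nL compounds went on for 24 h at 37 °C. Readout used a luciferase detection reagent, luminescence taken after 12 min at room temperature.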
RGS4 inh = inhibitors of human regulator of G protein signaling 4; P49798; Transcreener GDP fluorescence polarization, RGS4-accelerated GTP hydrolysis; Potency, µM (series often up to 114 µM), inactives show top-dose activity change, negative = inhibition, hits mostly inhibitors; 0.039% of 390,000 active; AID 504845; also: % is scaled to controls: 0 for no effect and ±100 for the full control effect; nearly all actives have a fitted effect of over 75% in size
Target sequence (P49798 whole entry, looked up): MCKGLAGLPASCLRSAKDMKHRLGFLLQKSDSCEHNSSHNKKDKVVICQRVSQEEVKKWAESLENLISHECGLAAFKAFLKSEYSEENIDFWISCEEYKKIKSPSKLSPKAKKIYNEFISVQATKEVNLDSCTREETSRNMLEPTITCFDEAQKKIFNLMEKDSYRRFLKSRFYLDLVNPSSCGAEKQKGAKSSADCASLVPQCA
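MLSMR compounds (23 nl, pin-transferred) preincubated 10 min at room temperature with a 500nM (2x) first reagent, then RGS4 at 900nM (2x) plus Transcreener GDP mix added; fluorescence polarization (620/688 nm) read before and after 90 min at 30 °C.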
An asterisk follows results filed as active; i = inactive; u = inconclusive; x = no result shown; [ ] = another dose, or the depositor's remark. Calls follow the shape of the dose curve; as a rule, active = well fitted curve in the direction sought with a large enough effect; inconclusive = small, poorly fitted or top-dose-only effect, or another doubt; inactive = no such curve, though single readings can be large; an effect the other way counts as inactive or inconclusive. Potency is read from the fitted curve at half-maximal effect.

SMILES	PTHR1 ag	GLP-1R agonist	GLP-1R inv ag	HEK293 tox	RGS4 inh
COc1ccc(Cl)cc1NC(=O)Cn1nc(C(F)(F)F)c2c1CCC2	-2%	-8%	u	3%	18%
C[C@H](CO)N1C[C@H](C)[C@@H](CN(C)S(C)(=O)=O)Oc2c(NC(=O)Nc3ccc(C(F)(F)F)cc3)cccc2C1=O	-40%	3%	6%	9%	-23%
O=C(Cc1cccc(C(F)(F)F)c1)Nc1ccccc1N1CCCC1	-84%	14%	10µM*	5%	19%
O=C(C[C@@H]1C/C=C\C[C@H](Cc2ccc(F)cc2)C(=O)OC[C@H]2CCCN2C1=O)NCCO	-2%	0%	13%	-2%	-4%
CC1=C(C(=O)OCc2ccc3c(c2)OCO3)C(c2ccccc2)NC(=O)N1 (stereo not given)	i	-1%	3.2µM*	u	-1%
O=C(c1ccccc1)c1cn(Cc2ccc(F)cc2)c2ccccc2c1=O	i	x	u	0%	3%
COc1ccc(OCC(=O)Nc2ccc(N3CCN(C(=O)c4ccccc4)CC3)c(Cl)c2)cc1	-48%	0%	10µM*	7%	-1%
COc1ccccc1OCC(=O)NNC(=O)C1CCN(c2ncnc3sc(C)c(C)c23)CC1	-34%	-5%	u	-16%	-3%
CCc1nc2ccccc2c(C(=O)OCC(=O)N(CCOC)c2c(N)n(Cc3ccccc3)c(=O)[nH]c2=O)c1C	-12%	7%	35%	11%	-11%
Cc1cc([N+](=O)[O-])ccc1P(=O)(O)c1ccc([N+](=O)[O-])cc1C	-4%	-13%	8%	-14%	-24%
CC(CNC(=O)CCn1ccc2cc(S(=O)(=O)N3CCCC3)ccc21)c1ccccc1 (stereo not given)	i	18%	u	-15%	-3%[11.4 µM]
COC(=O)c1[nH]c2cc(C)ccc2c1NC(=O)CN1CCCc2ccccc21	i	-51%	-18%	-13%	-30%
Clc1ccc2c(c1)C(C1=NCCN1)c1ccccc1CS2 (stereo not given)	-9%	-4%	3.2µM*	u	-16%
C=CCC1(CC=C)CCCN1C(=O)c1cc(COc2ccc(C)nc2)on1	-26%	1%	u	-12%	1%
OCC1OC(OC2C(CO)OC(OC3C(CO)OC(O)C(O)C3O)C(O)C2O)C(O)C(O)C1O (stereo not given)	x	8%	x	x	x
Fc1ccccc1C1CCN(Cc2nc(CC3CC3)no2)C1 (stereo not given)	-16%	23%	u	4%	15%
C[C@@H]1CN([C@H](C)CO)C(=O)CCCn2cc(nn2)CO[C@H]1CN(C)C(=O)Nc1ccc(C(C)(C)C)cc1	-7%	-4%	28%	1%	x
N#Cc1nc(Cc2cccc3ccccc23)oc1N1CCCCC1	i	13%	10µM*	88%	-13%
CC(C)(C)c1ccc(OCCn2cc(C(=O)c3ccco3)c3ccccc32)cc1	3%	x	7.9µM*	-21%	12%
CCOC(=O)N1CCN(C(=O)C[C@@H]2C[C@@]3(C(=O)OC)CCCCC=C3N(Cc3ccc(Cl)cc3Cl)C2=O)CC1	-2%	-2%	11µM*	-14%	x
COc1ccc(C(=O)NCC(c2ccco2)N2CCc3ccccc32)c(OC)c1 (stereo not given)	-5%	17%	8.9µM*	-2%	1%
C=CCNC(=S)NN=C1CCCCCCC1	-4%	14%	3.5µM*	u	-27%
Cc1ccccc1OCC(O)CN1CCCCC1 (stereo not given)	-13%	-5%	12%	u	-1%
CC(C)c1ccccc1-n1c(SCC(=O)N2CCc3ccccc3C2)nc2ccccc2c1=O	-19%	14%	10µM*	6%	10%[11.4 µM]
CCN(c1ccccc1)S(=O)(=O)c1ccc(Cl)c(NC(=O)CN(C)Cc2cccc(F)c2)c1	-18%	13%	5µM*	5%	-31%
COC(=O)c1cccc(C23CC4(C2)[C@H](CN(C)[C@@H]4c2ccccc2)C3c2ccccc2)c1 (stereo not given in full)	i	2%	8.9µM*	2%	-26%

Screens deposited in PubChem BioAssay by National Center for Advancing Translational Sciences (NCATS).
